Bioassay records: PubChem BioAssay, National Center for Advancing Translational Sciences (NCATS)
Only a selection was taken, and hits are over-represented in it overall.
Cycloheximide cs: Cycloheximide Counterscreen for Small Molecule Inhibitors of Shiga Toxin; cell reporter, cycloheximide protein synthesis inhibition counterscreen; max response, %; 300,000 tested, 12% active; in the data active = max response mostly above about 13%, no sharp cut-off; inactive = mostly below about 14%; also: read at 38.3 µM for the half of the compounds with a filed dose; 0% is about no effect
VACV Venus inh: qHTS for Stage-Specific Inhibitors of Vaccinia Orthopoxvirus: Venus Reporter Primary qHTS | Potency, µM (series often up to 36.5 µM), without a hit: at the highest dose activity change, negative = inhibition, actives largely listed as inhibitors | Vaccinia virus Venus reporter expression, fluorescence | 330,000 tested, 0.46% active; calls by dose curve; tested in A549 cells; also: potency is read from the fitted curve at half-maximal effect; % is scaled to controls: 0 for no effect and ±100 for the full control effect; nearly all actives have a fitted effect of over 30% in size
Marburg entry inh: qHTS for inhibitors of binding or entry into cells for Marburg Virus. Potency, µM (series often up to 37.8 µM), inactives show at the top dose activity change, negative = inhibition, actives largely listed as inhibitors. 300,000 tested, 1.8% active. Marburg virus pseudotyped entry inhibition, cell reporter; calls by dose curve; tested in HEK293 cells; also: potency is read from the fitted curve at half-maximal effect; % is scaled to controls: 0 for no effect and ±100 for the full control effect
Vaccinia mCherry: qHTS for Stage-Specific Inhibitors of Vaccinia Orthopoxvirus: mCherry Reporter Primary qHTS; Vaccinia virus mCherry reporter infection, fluorescence; Potency, µM (series often up to 36.5 µM), for inactives: at the top dose activity change, negative = inhibition, most hits filed as inhibitors; 310,000 tested, 0.63% active; calls by dose curve; tested in A549 cells; also: potency is read from the fitted curve at half-maximal effect; % is scaled to controls: 0 for no effect and ±100 for the full control effect; nearly all actives have a fitted effect of over 35% in size
Lassa entry inh: qHTS for Inhibitors of binding or entry into cells for Lassa Virus; Lassa virus pseudotype entry inhibition, cell reporter; Potency, µM (top dose mostly 37.9 µM), for the others: top-dose activity change, negative = inhibition, hits mostly inhibitors; 300,000 tested, 1.2% active; calls by dose curve; tested in HEK293 cells; also: potency is read from the fitted curve at half-maximal effect; % is scaled to controls: 0 for no effect and ±100 for the full control effect; nearly all actives have a fitted effect of over 50% in size
Shiga inhibitor: A qHTS for Small Molecule Inhibitors of Shiga Toxin; Vero cells, Shiga toxin protein synthesis inhibition reporter; inhibition, % at 38.7 µM; 290,000 tested, 9.2% active; in the data active = inhibition mostly above about 28%, no sharp cut-off; inactive = mostly below about 43%; also: 0% is about no effect
The depositor's hits bear a star; i = inactive; ? = inconclusive; · = no result shown; + = active, no number; ! = not active in a repeat; [ ] = remark or other dose.

SMILES | Cycloheximide cs | VACV Venus inh | Marburg entry inh | Vaccinia mCherry | Lassa entry inh | Shiga inhibitor
Nc1c(C(=O)Nc2ccc(C(F)(F)F)cc2)sc2nc(-c3cccs3)ccc12 | · | -1% | 11%[46.1 µM] | -7% | 7%[46.1 µM] | ·
Cc1nc(-c2nc(-c3c(C(=O)NN)noc3C)cs2)cs1 | 28* | -23% | ? | -23% | 12%[46.1 µM] | 66*
COc1cccc(C(=O)O/N=C(\N)c2ccncc2)c1 | 47* | 4% | ? | -9% | 39%[14.3 µM] | 71*
O=C(Nc1ccc(-c2nc3ccccc3o2)cc1)c1ccc(N2CCOCC2)c([N+](=O)[O-])c1 | 8.5* | -7% | ? | -3% | -17% | 24
CCC(c1ccc(O)c(O)c1)C(CC)c1ccc(O)c(O)c1 (stereo unspecified) | · | -15% | ? | 3.2µM* | ? | ·
N#Cc1c(-c2cccs2)cc(-c2cccnc2)nc1N | -4 | · | -2% | · | 2% | -8
Cc1csc(=Nc2ccccc2)n1Cc1ccco1 | 29* | · | · | · | · | 31
Cc1ccc(NC(=O)C2=NNC(=O)CC2)cc1F | 35* | -5%[7.34 µM] | ? | i[7.34 µM] | -21% | 60*
Oc1ccc(Br)cc1-c1cc(-c2ccccc2)n[nH]1 | 16* | -28% | -25% | -12% | -11% | 16
Cc1cc(O)c(-c2cc(O)c(C)cc2O)cc1O | 10* | · | · | · | · | 11
CSc1nc2ccc(NC(=O)C3CCCO3)cc2s1 (stereo unspecified) | 40* | -8% | ? | -28% | ? | 112*
CCN(CC)C(=O)c1ccc(-c2ccccc2)cc1 | 16* | -20% | ? | -16% | 1% | +
Cc1ccc(Cn2nc(-c3ccccc3)nc2-c2ccccc2)cc1 | 45* | 3% | ? | -13% | ? | 121*
COc1cc(SC)ccc1C(=O)Nc1nccs1 | 28* | -2% | ? | 6% | ? | +
c1ccc(Cn2c(NCc3ccccn3)nc3ccccc32)cc1 | -2 | -13% | ? | ? | -18%[46.1 µM] | 3
Cc1ccc2nc(Cc3ccc(N)cc3)oc2c1 | 28* | -15% | ? | -21% | 9% | 62*
c1csc(-c2ccc3ccccc3n2)c1 | 33* | -12% | ? | · | ? | 90
Cc1ccc(C2=NN(C(=O)c3cccs3)C(c3ccccc3O)C2)cc1 (stereo unspecified) | 22* | 11% | ? | -1% | -7%[46.1 µM] | 22
Cc1cccc(C)c1OCc1cc(C(=O)N2CCCC2c2nonc2C)no1 (stereo unspecified) | 41 | -7% | ? | i | ? | 18
CCOC(=O)c1csc(CCNC(=O)c2ccccc2)n1 | · | 7% | · | -8% | · | ·
O=C(O)c1sc(Nc2ccccc2)nc1-c1ccccc1 | · | -1% | 8%[46.1 µM] | -7% | 0%[46.1 µM] | ·
CC(Oc1ccccc1)C(=O)Nc1ccc(C(N)=O)cc1 (stereo unspecified) | 10 | · | 8% | · | 29% | 1
CCCCN(CC)C(=O)c1c[nH]c2ccc(S(=O)(=O)N(C)c3ccc(Cl)cc3)cc2c1=O | · | -3% | · | 2% | -4%[46.1 µM] | ·
COc1ccc(-c2cc3ncnc(Cl)c3s2)cc1 | 33* | -8% | -10%[46.1 µM] | i | -26%[46.1 µM] | 58
Cc1cc(C)nc(N/N=C/c2c[nH]c3ccccc23)n1 | 20* | -15% | -18%[46.1 µM] | -24% | 1%[46.1 µM] | 50
SMILES | Cycloheximide cs | VACV Venus inh | Marburg entry inh | Vaccinia mCherry | Lassa entry inh | Shiga inhibitor
Cc1cc(C(=O)COC(=O)/C=C/c2cccc(F)c2)c(C)n1C | 29* | 6% | 15%[46.1 µM] | 2% | -5% | 77*
CC(Sc1nnnn1C)C(=O)Nc1ccc2c(c1)OCCO2 (stereo unspecified) | 29* | 1% | 1%[46.1 µM] | -8% | ? | 115*
CCOc1ccc(N(CC(=O)Nc2cccc(Br)c2)S(C)(=O)=O)cc1 | 26* | · | · | · | · | 64*
O=C(COC(=O)C1=COCCO1)NC1CCCCCCC1 | 29* | -1% | 15%[46.1 µM] | i | 2%[46.1 µM] | 46*
CCCCCC(=O)NNC(=O)Nc1ccccc1 | -4 | -6% | -3% | -14% | 9% | -15
COc1ccc(-c2cc(-c3ccc(Cl)cc3)n[nH]2)c(O)c1 | 37* | · | · | · | · | 92*
O=C(NCc1ccccc1)C1=C[C@@H](c2coc3ccccc3c2=O)C[C@@H](OCc2ccc(CO)cc2)O1 | -1 | -22% | · | -3% | · | -15
Cc1cc(C)c(NC(=O)Nc2ccc3snnc3c2)c(C)c1 | · | -6% | ? | 0% | 8%[46.1 µM] | ·
COc1ccc(C2CC(c3ccccc3)=NN2C(=S)Nc2ccccc2)cc1 (stereo unspecified) | 10 | -8% | -10% | -9% | 0% | -9
COc1ccc2c(c1)c1c(c(=O)n(-c3ccc(F)c(Cl)c3)c(=O)n1CC(=O)N1CCCC1)n2C | · | 3% | · | 9% | 6%[46.1 µM] | ·
O=C(Cc1cccs1)Nc1nc(-c2ccccc2)cs1 | 10 | · | ? | · | 1.6µM* | 29
C=CCc1c(C)nc(SC)nc1Nc1ccc(C(=O)O)cc1 | -4 | · | -15% | · | -14% | 2
Cc1nnc(-c2ccccc2)c(=O)n1/N=C/c1c(O)ccc2ccccc12 | -6 | ? | ? | 3.2µM* | ? | -8
CCc1ccc(/C=C2/SC(=S)N(CCC(=O)Nc3cccnc3)C2=O)cc1 | -2 | · | · | · | · | -8
Cc1ccc(NC(=O)c2ccc(OC(=O)COc3ccc(Cl)c(C)c3)cc2)cc1 | 49* | -9% | ? | -15% | -18% | 96*
COc1cccc(CNC(=O)CN(C)S(=O)(=O)c2ccc(Br)s2)c1 | 22* | -11% | -29%[46.1 µM] | -14% | -10% | 76*
CCOC(=O)C1CCN(CCCSc2ccc(C)cc2)CC1 | · | -6% | ? | -3% | -14%[46.1 µM] | ·
COC(=O)[C@@H]1CC[C@H](C)[C@@H](c2ccc(C)cc2)N1C(=O)c1ccc(C=NOC[C@@H](O)[C@H]2O[C@@H]3OC(C)(C)O[C@H]3[C@@H]2O)cc1 | · | · | 28%[14.2 µM] | · | 10%[14.3 µM] | ·
CC(C)C(=O)Nc1ccc(NC(=O)CCc2ccccc2)cn1 | 8 | 8% | ? | 4% | -19% | 25
CC(=O)N1CCN(c2ccc(NC(=O)c3cccc(Cl)c3Cl)cc2)CC1 | -2 | -17% | ? | -15% | 18%[46.1 µM] | -1
COc1cccc(NC2=C(NCCO)C(=O)c3ccccc3C2=O)c1 | 11* | -2% | 4%[46.1 µM] | ? | ? | ·
Oc1ccc(/C=N/Nc2cc(N3CCCC3)nc(N3CCCC3)n2)cc1 | 3 | -20% | ? | -25% | -26% | 12
Cn1ccc(CC(=O)N2CCC(N3CCC(C(=O)N4CCCC4)CC3)CC2)c1 | 5 | -7% | ? | -2% | 21% | 4
COc1ccccc1-c1ccc(Nc2cccc(C(C)=O)c2)nn1 | 37* | · | -3% | · | 30% | 74*
CCOC(=O)CNC(=O)c1cc(-c2ccccn2)nc2c(C)c(Cl)ccc12 | -4 | 0% | 5µM* | -6% | -16% | -6
CCOC(=O)c1cc2c(c(-c3cccc(C#Cc4ccc(OC)c(OC)c4)c3)n1)[C@@H](CCO)N(S(=O)C(C)(C)C)C2 (stereo partly specified) | · | 2% | · | 3% | · | ·
